The source of these data is PubChem BioAssay AID624330 (Southern Research Specialized Biocontainment Screening …, 2012).

The campaign covered roughly 340,000 compounds. About 2,100 (0.62%) were called active. A selection follows. Entries with a potency or affinity are not part of this list. A number with no mark means an inactive call.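 How the source made its calls: active means first-screen hits whose inhibition reached a set limit at any dose in the follow-up dose series; inconclusive means inhibition above the set first-screen limit but never retested; inactive means the rest.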

The target of the assay is Rac GTPase-activating protein 1 (Homo sapiens) (UniProt Q9H0H5). Nature of the assay: MgcRacGAP GTPase-activating activity inhibitors, confirmation, biochemical, ADP Hunter fluorescence, primary and confirmatory (AID 624330).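 Further: fluorescence reports GDP produced by GAP-driven GTP hydrolysis.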 Conditions: MgcRacGAP-stimulated Rac1 GTP hydrolysis, at 30 µM, stronger effect = higher value, GST-tagged Rac1 F28L mutant substrate.
Sequence of Rac GTPase-activating protein 1 (Homo sapiens) (Q9H0H5 whole entry, looked up): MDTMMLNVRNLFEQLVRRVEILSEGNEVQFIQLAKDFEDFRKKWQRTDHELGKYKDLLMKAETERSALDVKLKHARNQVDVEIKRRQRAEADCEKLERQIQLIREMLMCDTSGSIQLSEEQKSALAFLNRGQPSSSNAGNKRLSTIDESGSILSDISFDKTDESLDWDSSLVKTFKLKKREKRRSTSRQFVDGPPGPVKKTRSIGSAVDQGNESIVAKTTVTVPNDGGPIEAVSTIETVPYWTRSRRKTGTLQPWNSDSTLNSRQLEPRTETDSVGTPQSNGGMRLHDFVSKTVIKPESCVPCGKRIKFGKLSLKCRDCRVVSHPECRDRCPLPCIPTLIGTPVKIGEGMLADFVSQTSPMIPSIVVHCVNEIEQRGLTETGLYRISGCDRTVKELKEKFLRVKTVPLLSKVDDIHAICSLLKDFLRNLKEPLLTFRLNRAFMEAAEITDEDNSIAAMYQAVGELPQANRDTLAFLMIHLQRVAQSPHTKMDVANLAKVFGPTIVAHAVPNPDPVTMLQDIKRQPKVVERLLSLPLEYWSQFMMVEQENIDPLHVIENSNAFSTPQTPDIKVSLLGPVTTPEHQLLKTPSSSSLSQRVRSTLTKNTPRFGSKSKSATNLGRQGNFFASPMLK
In general, inhibition refers to the change of the read-out against control, counted positive when it falls. Take `CCOc1ccccc1C(=O)NCC(=O)NCC(C)(C)N1CCOCC1`: the inhibition is 3.54%.
Take `O=C(C1COc2ccccc2O1)N1CCN(c2nc3c(F)cc(F)cc3s2)CC1` (centres undefined): the inhibition is 1.62%.
Consider `CCOC(=O)C1CCCN(S(=O)(=O)c2c(C)c(C)cc(C)c2C)C1` (centres undefined), for which the inhibition is 3.51%.
Take `COC(=O)C1=C(C(=O)c2ccccc2)C(c2cccs2)n2nnnc2N1` (centres undefined): the inhibition is 12.1%.
As for `CCN(c1ccccc1)S(=O)(=O)c1cccc(C(=O)Nc2cccc(C)n2)c1`, the inhibition was 16.5%.
For the compound `CCC1CCCCN1C(=O)CSc1nc(N)cc(=O)[nH]1` (centres undefined), the inhibition is 9.52%.
Regarding `COc1ccc(C(O)CNc2ccc(C)cc2)cc1` (centres undefined), the inhibition was 12.6%.
On to `COc1ccc(Cl)cc1NCCC(O)c1ccc(F)cc1` (centres undefined), for which the inhibition was 10.5%.
With `Cc1cccc(NC(=O)c2ccc(COc3ccccc3)o2)n1`, the inhibition is -1.27%.
As for `CC(C)(CC(=O)OCC(=O)Nc1ccccc1F)CC1=NS(=O)(=O)c2ccccc2N1`, the inhibition is 8.87%.
As to `CCOC(=O)C1(CC2CCCCO2)CCN(C(=O)Nc2ccc(C)c(C)c2)CC1` (centres undefined), the inhibition is 8.55%.
Take `O=C(NCc1ccccc1)C1=C[C@H](c2csc3ccccc23)C[C@H](OCCCCO)O1`: the inhibition was 5.83%.
`COc1cc(/C=N/NC(=O)c2c(C)nnn2-c2nonc2N)ccc1O`: the inhibition is 21.5%.
As for `Cc1nonc1C(=O)N/N=C/c1ccncc1`, the inhibition is 4.44%.
On to `COc1cccc(/C=N/NC(=O)c2nnn(-c3nonc3N)c2C(C)C)c1`, for which the inhibition was 2.84%.
As to `Cc1nonc1C(=O)N/N=C/c1ccc([N+](=O)[O-])o1`, the inhibition was 6.74%.
On to `Cc1nnn(-c2nonc2N)c1C(=O)N/N=C/c1ccccc1O`, for which the inhibition was 5.56%.
On to `Cc1nonc1C(=O)N/N=C/c1cccc(O)c1`, for which the inhibition was 5.55%.
With `Cc1nonc1C(=O)N/N=C/c1ccccc1`, the inhibition is 7.47%.
In the case of `COc1cc(/C=N/NC(=O)c2nnn(-c3nonc3N)c2C(C)C)ccc1OCc1ccccc1`, the inhibition was 12.2%.
With `Cc1cc(NC(=O)COC(=O)c2cc([N+](=O)[O-])ccc2N2CCOCC2)ccc1Br`, the inhibition is -0.1%.
`O=C(COc1ccccc1F)NC12CC3CC(CC(C3)C1)C2`: the inhibition was 9.07%.
The same measure for `CCN(CC(=O)Nc1c(F)cccc1F)C(=O)c1ccc(=O)n(C)n1`: 7.24%.
As to `CN(C)CCNC(=O)C(=O)NCC1OCCCN1S(=O)(=O)c1cccs1` (centres undefined), the inhibition was 5.17%.
For `CCN(CC)CCN(CC(=O)Nc1c(C)cc(C)cc1C)C(=O)c1ccccc1`, the inhibition was 14.8%.
`CCN(CC)C(=O)CSc1nc2ncc(Br)cc2[nH]1`: the inhibition is 1.23%.
On to `CCCCN(C)C(=O)c1ccc2c(c1)N(CC)C(=O)c1ccccc1S2=O` (centres undefined), for which the inhibition was 7.28%.
On to `COc1ccc(/C=N/NC(=O)c2nonc2C)cc1`, for which the inhibition was 17.8%.
For the compound `Cc1nonc1C(=O)N/N=C/c1cc2c(cc1Br)OCO2`, the inhibition is -12.5%.
As for `COc1ccc(/C=N/NC(=O)c2nonc2N)cc1OC`, the inhibition was 11.7%.
Take `O=C(N/N=C/c1ccc(O)cc1O)C(=O)N/N=C/c1ccc(O)cc1O`: the inhibition is 16.7%.
Turning to `COc1ccnc(N=CNOCc2ccc(Cl)cc2)c1C#N`, the inhibition was 13.5%.
For `COc1ccc(NS(=O)(=O)c2c(C)[nH]c(=O)[nH]c2=O)cc1OC`, the inhibition is 8.91%.
`Cc1cccc(N(C)S(=O)(=O)c2ccc3[nH]cc(C(=O)N4CCOCC4)c(=O)c3c2)c1`: the inhibition is -3.07%.
Regarding `CCOC(=O)Cc1nnc(NCc2ccccc2)c2ccccc12`, the inhibition is 6.91%.
Consider `Cc1cccc(N(CC(=O)NCC2CCCO2)C(=O)CCC(=O)Nc2cc(C)on2)c1` (centres undefined), for which the inhibition was 4.72%.
`Cn1cnc2cc(NCc3ccccc3Cl)ccc21`: the inhibition was 26.5%.
Take `COc1cccc(CNc2ccc3c(c2)nc(C)n3C)c1OC`: the inhibition is 30.5%.
Under `CC(C)(C)n1cnc2cc(NCc3ccccc3O)ccc21` stands 13.7%.
For `COc1cccc(CNc2ccc3c(c2)ncn3C(C)C)c1OC`, the inhibition was 24.5%.
On to `Cc1noc(C)c1NC(=O)Nc1cccc2c1O[C@@H](CN(C)Cc1ccc3c(c1)OCO3)[C@@H](C)CN([C@H](C)CO)C2=O`, for which the inhibition was 4.09%.
Regarding `CCN1CCCC1CNC(=O)c1ccc(Sc2ccccc2Cl)c([N+](=O)[O-])c1` (centres undefined), the inhibition was 4.96%.
Under `Cc1cc(=O)oc2c(CN3CCCCC3)c(O)ccc12` stands 2.34%; under `Cc1cc(=O)oc2c(CN3CCCC3)c(O)ccc12`, 6.69%; under `Cc1c(O)ccc2c(CN3CCOCC3)cc(=O)oc12`, 17.9%.
In the case of `Cc1ccc2c(CN3CCOCC3)cc(=O)oc2c1C`, the inhibition was 3.73%.
In the case of `CC1CCN(CC(O)COc2cccc(F)c2)CC1` (centres undefined), the inhibition was 2.16%.
Turning to `NC(=O)c1ccc(NC(=O)CN2CCN(C(=O)c3ccco3)CC2)cc1`, the inhibition was 13.6%.
The same measure for `CSc1cccc(CN2CCCC(CNC(=O)c3ccco3)C2)c1` (centres undefined): 8.31%; for `Cc1c(NC(=O)Nc2ccc(Cl)c(Cl)c2)sc(=S)n1C`: -8.84%.
As for `N#C/C(=C\c1cccc(O)c1)C(=O)N1CCCCC1`, the inhibition is 11.3%.
Turning to `N#C/C(=C/c1cc(Cl)c(O)c(Cl)c1)C(=O)N1CCCCC1`, the inhibition is 10.9%.
On to `O=C(O)c1ccc(/C=C2\CCCc3c2nc2ccccc2c3C(=O)O)cc1`, for which the inhibition was 3.69%.
The same measure for `O=C(O)c1c2c(nc3ccccc13)/C(=C/c1ccc(OC(F)F)cc1)CCC2`: 9.02%; for `CN(C)C(=O)CCc1ccc2c3c([nH]c2c1)[C@]1(C)[C@@H](C(=O)N2CCOCC2)C[C@H](CC(=O)NCc2cccc(C(F)(F)F)c2)C(=O)N1CC3`: -2.92%; for `C/C(=N/NC(=O)c1cccc(Br)c1)C1CC2CCC1C2` (centres undefined): -6.86%.
Regarding `Cc1ccc(/C=C(/C#N)c2nc(CCN3C(=O)c4ccccc4C3=O)cs2)cc1`, the inhibition is 9.96%.
Under `CC(C(=O)NC1CCCC1)N1CCN(Cc2ccccc2)CC1` (centres undefined) stands 9.35%; under `CN1CCC(NC(=O)NC2CCCCC2)CC1`, 4.99%; under `CC(C(=O)NC(=O)NC1CCCCC1)N1CCN(C(c2ccccc2)c2ccccc2)CC1` (centres undefined), 4.85%.
Under `COc1ccc(N2CCN(C(C)C(=O)N3CC(C)OC(C)C3)CC2)cc1` (centres undefined) stands 26.9%; under `CN1CCN(C(=O)NC2CCCCC2)CC1`, 13%; under `COc1ccc(N2CCN(C(C)C(=O)N3CCc4ccccc43)CC2)cc1` (centres undefined), 19.8%.
`CCN1CCN(C(C(=O)NC2CCCCC2)c2ccc(Cl)cc2)CC1` (centres undefined): the inhibition was 2.93%.
Take `CC(C(=O)NC(=O)NC1CCCCC1)N1CCN(c2ccccn2)CC1` (centres undefined): the inhibition is 4.4%.
As to `C=CCN1C(=O)CS/C1=N\S(=O)(=O)c1ccc(Cl)cc1`, the inhibition is -1.54%.
Under `CCOC(=O)c1c(C)n(C)c2ccc(OC)c([N+](=O)[O-])c12` stands 8.57%; under `CCCOc1c(Br)cc(C(=O)NCC)cc1OC`, 13%.
The same measure for `CSCCC(NS(=O)(=O)c1ccc2c(c1)oc(=O)n2C)C(=O)NCc1ccc(C)cc1` (centres undefined): 9.41%; for `CCCNC(=O)c1ccc(OC)cc1OC`: -1.98%.
`Cc1cccc(N=C2CCCC2C(=O)Nc2cccc(C)c2C)c1C` (centres undefined): the inhibition is 5.77%.
The same measure for `NC(=O)c1ccsc1NC(=O)COC(=O)c1cc(Cl)ccc1O`: 0.77%; for `CC(=O)NC(C(=O)c1ccccc1)N1CCCCC1` (centres undefined): 13.8%.
Turning to `Cc1ccc(/C=C2/NC(=O)[C@H](C)NC2=O)cc1`, the inhibition was 6.59%.
Regarding `CCN1C(=NCCOC)N[C@@H](CCc2ccccc2)[C@H](C(=O)OC)[C@H]1C`, the inhibition is 12.5%.
As to `C=C(C)CSc1nc2sc3c(c2c(=O)n1-c1ccccc1)CCN(C)C3`, the inhibition is 11.6%.
On to `COc1cccc(N2CCN(C(=O)NC3CCCCC3)CC2)c1`, for which the inhibition is 2.77%.
Regarding `O=C(NC1CCCCC1)N1CCN(c2ccc(Cl)cc2)CC1`, the inhibition was 6.94%.
As for `O=C(c1ccccc1Cc1ccccc1)N1CCN(S(=O)(=O)c2ccccc2Br)CC1`, the inhibition is 3.3%.
Under `COc1ccc(S(=O)(=O)N2CCN(C(=O)CCSc3ccccc3)CC2)cc1` stands 7.76%; under `O=C(CNC(=O)c1ccccc1Br)N/N=C/c1ccco1`, 5.21%.
For `O=C(c1ccc(S(=O)(=O)NCC2CCCO2)cc1)N1CCN(c2ccccc2F)CC1` (centres undefined), the inhibition was 5.89%.
Regarding `COc1ccc(S(=O)(=O)Cc2ccc(C(=O)N3CCN(c4ccc(Cl)cc4)CC3)o2)cc1`, the inhibition was 4.84%.
On to `COc1ccc(N2CCN(C(=O)c3ccc(CS(=O)Cc4ccc(Cl)cc4)o3)CC2)cc1` (centres undefined), for which the inhibition is 14%.
Under `C=CCN(Cc1ccc(Cl)s1)C(=O)c1cc(S(=O)(=O)N2CCOCC2)ccc1F` stands 1.3%; under `COc1cc(/C=C(/NC(=O)c2ccccc2)C(=O)Nc2ccccc2)c([N+](=O)[O-])cc1OC`, 4.35%; under `COc1ccc(NC(=O)/C(=C\c2cc(OC)c(OC)cc2[N+](=O)[O-])NC(=O)c2ccccc2)cc1`, 9.89%.
Regarding `C=CCn1c(CNc2ccc(C)cc2)nnc1SCC(=O)N/N=C/c1ccc(O)cc1`, the inhibition is 30.4%.
The same measure for `C=CCn1c(COc2ccccc2)nnc1SCC(=O)N/N=C/c1cc(Cl)ccc1O`: 11%; for `C=CCn1c(COc2ccccc2)nnc1SCC(=O)N/N=C/c1ccc(C)cc1`: 1.44%; for `C=CCn1c(CNc2ccccc2)nnc1SCC(=O)N/N=C/c1ccccc1O`: 3.95%.
Regarding `COc1c(N)c2c(c([N+](=O)[O-])c1OC)C(=O)OC2`, the inhibition was -0.66%.
With `C/C(=N\OCC(=O)Nn1c(=O)[nH]c2ccccc2c1=O)c1ccccc1`, the inhibition is 10.5%.
On to `Cc1cc(C)nc(NN=C(c2ccccc2)c2ccccc2)n1`, for which the inhibition was 7.14%.
